# This excerpt belongs to a sample that is enriched for the strongest signals.
# B1: GS7807I-bvu-563-22-563 (Bacteroides vulgatus) (protein)
# chain: IFSSCTDDFEKLNTSNIQVDPADLPFAAQCTEPMTYCYPPQQNMFQFWTNLTIDLYGGYFMTPNGNFTNGDMGENRGHSGGMYENYYLHIFNNTRRIIAQCDASGERGLSGVMRIVQAYGTLMTTDAYGPIPYSSILSGENEVYFEFDSQKDLYKAMLEDLSTAITDISAMGADEIAKLKSFDCWCNGDKDLWVKIANTMKLRMALRLSKRETEAGNAGMNLKAIATEAAQNTLATVNKDILIDKSLENEMWLMFNWGDCGFNANLVTIMSGTKDPRQPLYMTLNTGDIKNEAGTTTVAANSQYLGIRFASGLPAKPNSWGNFSGWIQGNNGSSYSMPLPIMKAAEAYFLLAEAKLRWDIGSESVKNLYENGIRVSMTNELAYRGAYAGIKEYPEGAVDAYINGTSTQIDYTDPIKAELSTPAVNKLSVKWDESASNEEKLERIITQKWLALFPLSTEGWAEQRRTGYPRFFPAFVNESNGAVNTEEGVRRVIYSSQAYDANAKGVEGGIKLLDEENSSKFGISGDKGGTHLWWDNADKGNF
# How the values were obtained:
# Test in all cases: glycan array binding signal (z-score within array); higher = stronger binding
# Settings in all cases: glycan notation: IUPAC condensed, linker removed
# [1] = target: Fuc(a1-2)Gal(b1-3)GlcNAc(b1-2)Man(a1-3)[Fuc(a1-2)Gal(b1-3)GlcNAc(b1-2)Man(a1-6)]Man(b1-4)GlcNAc(b1-4)GlcNAc
# Summary of the method: (§1)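 Columns mapping to the same glycan were averaged after glycan names were converted to IUPAC-condensed notation. The data come from 3228 arrays in the Consortium for Functional Glycomics database, limited to those with an available protein sequence. Binding is reported as a within-array Z-score averaged across arrays of one protein sequence and across linkers.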
# [2] = target: Fuc(a1-2)Gal(b1-3)GlcNAc(b1-3)[Neu5Ac(a2-6)Gal(b1-4)GlcNAc(b1-6)]Gal(b1-4)Glc
# Summary of the method: as §1
# [3] = target: Fuc(a1-2)Gal(b1-3)[Fuc(a1-4)]GlcNAc(b1-3)[Gal(b1-4)GlcNAc(b1-6)]Gal(b1-4)Glc
# Summary of the method: as §1
# [4] = target: Fuc(a1-2)[Gal(a1-3)]Gal(b1-3)GlcNAc(b1-2)Man(a1-3)[Fuc(a1-2)[Gal(a1-3)]Gal(b1-3)GlcNAc(b1-2)Man(a1-6)]Man(b1-4)GlcNAc(b1-4)[Fuc(a1-6)]GlcNAc
# Summary of the method: as §1
# [5] = target: Fuc(a1-2)[Gal(a1-3)]Gal(b1-3)GlcNAc(b1-6)GalNAc
# Summary of the method: as §1
# [6] = target: Fuc(a1-2)[GalNAc(a1-3)]Gal(b1-4)GlcNAc(b1-2)Man(a1-3)[Fuc(a1-2)[GalNAc(a1-3)]Gal(b1-4)GlcNAc(b1-2)Man(a1-6)]Man(b1-4)GlcNAc(b1-4)GlcNAc
# Summary of the method: as §1
# [7] = target: Fuc(a1-3)[Gal3S(b1-4)]GlcNAc
# Summary of the method: as §1
# [8] = target: Fuc(a1-3)[Gal3S(b1-4)]GlcNAc6S
# Summary of the method: as §1
# [9] = target: Gal(a1-3)Gal(b1-4)GlcNAc(b1-3)GalNAc
# Summary of the method: as §1
# [10] = target: Gal(a1-3)Gal(b1-4)[Fuc(a1-3)]GlcNAc(b1-2)Man(a1-3)[Gal(a1-3)Gal(b1-4)[Fuc(a1-3)]GlcNAc(b1-2)Man(a1-6)]Man(b1-4)GlcNAc(b1-4)GlcNAc
# Summary of the method: as §1
# [11] = target: Gal(a1-3)[Gal(a1-4)]Gal(b1-4)GlcNAc
# Summary of the method: as §1
# [12] = target: Gal(a1-4)Gal(b1-4)GlcNAc
# Summary of the method: as §1
# [13] = target: Gal(a1-4)Gal(b1-4)GlcNAc(b1-2)Man(a1-3)[Gal(a1-4)Gal(b1-4)GlcNAc(b1-2)Man(a1-6)]Man(b1-4)GlcNAc(b1-4)GlcNAc
# Summary of the method: as §1
# [14] = target: Gal(b1-3)GlcNAc(b1-2)Man(a1-3)[GlcNAc(b1-4)][Gal(b1-3)GlcNAc(b1-2)Man(a1-6)]Man(b1-4)GlcNAc(b1-4)GlcNAc
# Summary of the method: as §1
# [15] = target: Gal(b1-3)GlcNAc(b1-3)Gal(b1-4)Glc
# Summary of the method: as §1
# [16] = target: Gal(b1-3)GlcNAc(b1-3)Gal(b1-4)[Fuc(a1-3)]GlcNAc
# Summary of the method: as §1
# [17] = target: Gal(b1-3)[Fuc(a1-4)]GlcNAc(b1-6)GalNAc
# Summary of the method: as §1
# [18] = target: Gal(b1-3)[GlcNAc(b1-6)]GalNAc
# Summary of the method: as §1
# [19] = target: Gal(b1-3)[Neu5Ac(a2-6)]GalNAc
# Summary of the method: as §1
# [20] = target: Gal(b1-4)GlcNAc(b1-2)[Gal(b1-4)GlcNAc(b1-6)]Man(a1-6)[Gal(b1-4)GlcNAc(b1-2)Man(a1-3)]Man(b1-4)GlcNAc(b1-4)[Fuc(a1-6)]GlcNAc
# Summary of the method: as §1
# [21] = target: Gal(b1-4)GlcNAc(b1-3)Gal(b1-4)GlcNAc(b1-2)[Gal(b1-4)GlcNAc(b1-3)Gal(b1-4)GlcNAc(b1-6)]Man(a1-6)[Gal(b1-4)GlcNAc(b1-3)Gal(b1-4)GlcNAc(b1-2)Man(a1-3)]Man(b1-4)GlcNAc(b1-4)[Fuc(a1-6)]GlcNAc
# Summary of the method: as §1
# [22] = target: Gal(b1-4)GlcNAc(b1-3)Gal(b1-4)GlcNAc(b1-3)Gal(b1-4)GlcNAc(b1-3)Gal(b1-4)GlcNAc(b1-2)Man(a1-3)[Gal(b1-4)GlcNAc(b1-3)Gal(b1-4)GlcNAc(b1-3)Gal(b1-4)GlcNAc(b1-3)Gal(b1-4)GlcNAc(b1-2)Man(a1-6)]Man(b1-4)GlcNAc(b1-4)[Fuc(a1-6)]GlcNAc
# Summary of the method: as §1
# [23] = target: Gal3S(b1-3)GlcNAc
# Summary of the method: as §1
# [24] = target: Gal3S(b1-4)[Fuc(a1-3)]GlcNAc
# Summary of the method: as §1
# [25] = target: Glc(b1-4)Glc
# Summary of the method: as §1
# [26] = target: GlcNAc(a1-4)Gal(b1-4)GlcNAc(b1-3)Gal(b1-4)[Fuc(a1-3)]GlcNAc(b1-3)Gal(b1-4)[Fuc(a1-3)]GlcNAc
# Summary of the method: as §1
# [27] = target: GlcNAc(b1-2)Gal(b1-3)GalNAc
# Summary of the method: as §1
# [28] = target: GlcNAc(b1-2)Man(a1-3)[GlcNAc(b1-2)Man(a1-6)]Man(b1-4)GlcNAc(b1-4)GlcNAc
# Summary of the method: as §1
# [29] = target: GlcNAc(b1-2)[GlcNAc(b1-4)]Man(a1-3)[GlcNAc(b1-4)][GlcNAc(b1-2)[GlcNAc(b1-6)]Man(a1-6)]Man(b1-4)GlcNAc(b1-4)[Fuc(a1-6)]GlcNAc
# Summary of the method: as §1
# [30] = target: GlcNAc(b1-3)Gal(b1-4)GlcNAc(b1-3)Gal(b1-4)GlcNAc(b1-2)Man(a1-3)[GlcNAc(b1-3)Gal(b1-4)GlcNAc(b1-3)Gal(b1-4)GlcNAc(b1-2)Man(a1-6)]Man(b1-4)GlcNAc(b1-4)GlcNAc
# Summary of the method: as §1
binder,measurement,setting,value
B1,glycan array binding signal (z-score),[1],4.25
same,glycan array binding signal (z-score),[2],-0.639
same,glycan array binding signal (z-score),[3],-0.806
same,glycan array binding signal (z-score),[4],-0.026
same,glycan array binding signal (z-score),[5],0.231
same,glycan array binding signal (z-score),[6],0.159
same,glycan array binding signal (z-score),[7],0.384
same,glycan array binding signal (z-score),[8],0.755
same,glycan array binding signal (z-score),[9],-1.06
same,glycan array binding signal (z-score),[10],3.63
same,glycan array binding signal (z-score),[11],0.09
same,glycan array binding signal (z-score),[12],0.073
same,glycan array binding signal (z-score),[13],2.76
same,glycan array binding signal (z-score),[14],3.75
same,glycan array binding signal (z-score),[15],-1.02
same,glycan array binding signal (z-score),[16],-0.396
same,glycan array binding signal (z-score),[17],-0.343
same,glycan array binding signal (z-score),[18],-0.484
same,glycan array binding signal (z-score),[19],0.238
same,glycan array binding signal (z-score),[20],-0.297
same,glycan array binding signal (z-score),[21],2.61
same,glycan array binding signal (z-score),[22],3.21
same,glycan array binding signal (z-score),[23],1.03
same,glycan array binding signal (z-score),[24],0.875
same,glycan array binding signal (z-score),[25],-0.567
same,glycan array binding signal (z-score),[26],2.71
same,glycan array binding signal (z-score),[27],0.388
same,glycan array binding signal (z-score),[28],-0.694
same,glycan array binding signal (z-score),[29],-1.04
same,glycan array binding signal (z-score),[30],2.79

# From the supplement of paper PMC8728848
